PfG6PD inh = PfG6PD (Plasmodium falciparum) enzyme inhibition; PfGluPho enzyme, NADPH resazurin-diaphorase fluorescence; inhibition, % at 20 µM; AID 504690; hit rate 0.78% among 350,000;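 active = inhibition reaching at least a set limit at 20 µM in the primary screen, cut at about 59% in these data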;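 also: 0% = DMSO wells with substrate and 100% = DMSO wells lacking glucose-6-phosphate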
PHOSPHO1 block = blocks human PHOSPHO1 phosphatase activity | recombinant PHOSPHO1, absorbance phosphatase assay | hit rate 1.1% among 290,000 | inhibition, % at 13.3 µM; in the data active = inhibition above about 60%
Target sequence (Q8TCT1 whole entry, looked up): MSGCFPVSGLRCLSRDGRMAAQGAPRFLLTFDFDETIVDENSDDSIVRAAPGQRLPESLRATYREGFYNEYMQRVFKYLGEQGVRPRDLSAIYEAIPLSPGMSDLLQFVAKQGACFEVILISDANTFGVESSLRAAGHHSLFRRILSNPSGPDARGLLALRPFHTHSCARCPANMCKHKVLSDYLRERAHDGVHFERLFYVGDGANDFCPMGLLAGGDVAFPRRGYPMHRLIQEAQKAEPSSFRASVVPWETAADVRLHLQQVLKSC
M18AAP inhibitor = blocks P. falciparum M18 aspartyl aminopeptidase; recombinant PfM18AAP, H-Glu-NHMec fluorogenic cleavage; inhibition, % at 7.35 µM; hit rate 1.2% among 290,000;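 active = inhibition above the campaign mean inhibition over all tested compounds plus 3 SD, cut at about 28% in these data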;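 also: 0% = plate median of test compound wells and 100% = 2 mM ZnCl2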
ALR H2O2 inh = blocks human ALR sulfhydryl oxidase activity; purified ALR, DTT oxidation, H2O2 HRP-luminol luminescence; hit rate 3.8% among 290,000; inhibition, % (concentration not given with the values); P55789;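 active = mean replicate inhibition above about 79%, with every replicate also reaching it, limit read from the data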
Target sequence (P55789 whole entry, looked up): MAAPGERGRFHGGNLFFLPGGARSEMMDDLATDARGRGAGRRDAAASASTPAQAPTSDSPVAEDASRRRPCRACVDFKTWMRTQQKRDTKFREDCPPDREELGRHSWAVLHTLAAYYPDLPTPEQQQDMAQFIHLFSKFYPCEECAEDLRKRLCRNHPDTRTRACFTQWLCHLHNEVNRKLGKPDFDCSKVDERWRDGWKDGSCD
H9c2 protect = protects H9c2 cardiomyocytes from peroxide injury. H2O2 injury protection, ATPLite, 2 h. protection from H2O2 cell death, % at 20 µM. hit rate 0.63% among 360,000. AID 588492;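 active = compounds giving at least 50% protection of heart cells from peroxide-induced death in the single-dose screen, raw or plate-pattern-corrected value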;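 also: 0% = DMSO wells with peroxide and 100% = DMSO wells without peroxide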
Numbers without * were called inactive. An excerpt weighted towards active compounds, which were near 5.6% of everything screened.

`COc1ccc(/C=N/NC(=O)c2sccc2OCc2ccc(F)cc2)cc1OC` gave PfG6PD inh -3, PHOSPHO1 block 34, M18AAP inhibitor -6, ALR H2O2 inh -10 and H9c2 protect 53*.
CN(Cc1ccc(Cl)cc1)C(=O)CNC(=O)C12CC3CC(CC(C3)C1)C2 was read as PfG6PD inh -2, ALR H2O2 inh -22 and H9c2 protect -10.
For C/C(=N\NC(=O)c1cc(C)oc1C)c1ccc(N2CCOCC2)cc1 the results were PfG6PD inh -1, PHOSPHO1 block 58, M18AAP inhibitor -2, ALR H2O2 inh 83* and H9c2 protect -3.
COc1ccc(C(=O)NC(=O)CSc2n[nH]c(N)n2)cc1 was read as PfG6PD inh -21, ALR H2O2 inh 4 and H9c2 protect 1.
Screening CCn1c(SCC(=O)Nc2oc(-c3ccccc3)c(-c3ccccc3)c2C#N)nnc1-c1ccncc1 returned PfG6PD inh -50, PHOSPHO1 block 16, M18AAP inhibitor 12, ALR H2O2 inh 29 and H9c2 protect 7.
For COc1ccc(N(CC(=O)N2CCc3ccccc3C2)S(C)(=O)=O)cc1Cl the results were PfG6PD inh 9, PHOSPHO1 block -1, M18AAP inhibitor 0, ALR H2O2 inh -5 and H9c2 protect 3.
O=[N+]([O-])c1cc(S(=O)(=O)N2CCCC2)ccc1O was read as PfG6PD inh -4, PHOSPHO1 block 5, M18AAP inhibitor -11, ALR H2O2 inh -25 and H9c2 protect -2.
`Cn1c(=NC(=O)CSCC(=O)N2CCCC2)sc2ccccc21` gave PfG6PD inh 5, PHOSPHO1 block 2, M18AAP inhibitor 13, ALR H2O2 inh -8 and H9c2 protect -5.
For COc1ccc(Br)cc1C(=O)Nc1ccc(O)cc1 the results were PfG6PD inh -5, PHOSPHO1 block 31, M18AAP inhibitor 0, ALR H2O2 inh 99* and H9c2 protect 4.
Screening COc1ccc(S(=O)(=O)Cc2ccc(C(=O)N3CCN(c4cccc(C)c4)C(C)C3)o2)cc1 (stereo not given) returned PfG6PD inh 3, PHOSPHO1 block 7, M18AAP inhibitor 0, ALR H2O2 inh 94* and H9c2 protect 0.
For COc1cc(/C=C(\C#N)C(=O)N2CCCCC2)ccc1O the results were PfG6PD inh 8, PHOSPHO1 block -21, M18AAP inhibitor 6, ALR H2O2 inh 99* and H9c2 protect 7.
COc1cc(NC(=O)CSc2nc3[nH]c(=O)cc(O)c3s2)cc(OC)c1OC was read as PfG6PD inh -4, ALR H2O2 inh 99* and H9c2 protect 16.
COc1cccc(/C=N/c2oc(-c3ccccc3)cc2C#N)c1O was read as PfG6PD inh 11, PHOSPHO1 block 33, M18AAP inhibitor 4, ALR H2O2 inh 86* and H9c2 protect 2.
CCOc1ccc(CCNC(=O)COC(=O)COc2ccc(C#N)cc2)cc1OCC was read as PfG6PD inh 1 and H9c2 protect 0.
Screening COc1ccc(NC(=O)CSc2c(C)n[nH]c2C)cc1 returned PfG6PD inh -7, PHOSPHO1 block 22, M18AAP inhibitor -4, ALR H2O2 inh 99* and H9c2 protect 13.
C=C1CCN([C@@H](Cc2ccccc2)C(=O)NCCCc2ccccc2)S(=O)(=O)c2ccccc21 was read as PfG6PD inh 8, ALR H2O2 inh 6 and H9c2 protect -4.
Screening CCOC(=S)SCc1cn2ccc(C)cc2n1 returned PfG6PD inh 9, PHOSPHO1 block 10, M18AAP inhibitor 5, ALR H2O2 inh 99* and H9c2 protect -7.
Screening S=c1[nH]nc(-c2ccc3ccccc3n2)o1 returned PfG6PD inh 6, PHOSPHO1 block 89*, M18AAP inhibitor -30, ALR H2O2 inh 91* and H9c2 protect -12.
`Nc1nc(SCC(=O)N2CCCC2)[nH]c(=O)c1NC(=O)c1ccco1` gave PfG6PD inh 0, PHOSPHO1 block 38, M18AAP inhibitor 1 and H9c2 protect -3.
O=C(CNC(=O)c1nc[nH]c1C(=O)NCc1ccccc1)OCc1ccccc1 was read as PfG6PD inh 13, PHOSPHO1 block 10, M18AAP inhibitor 6 and H9c2 protect 103*.
For COc1ccccc1-n1cc(-c2ccc(C)cc2)[nH]c1=S the results were PfG6PD inh 27, PHOSPHO1 block -3, M18AAP inhibitor 6, ALR H2O2 inh 33 and H9c2 protect -11.
For O=C(Cn1ccc2ccccc2c1=O)NCC1COc2ccccc2O1 (stereo not given) the results were PfG6PD inh 4, PHOSPHO1 block -6, M18AAP inhibitor 12, ALR H2O2 inh 1 and H9c2 protect 2.
C/C(=N\Nc1ccccc1)c1cc2ccccc2oc1=O was read as PfG6PD inh -16, PHOSPHO1 block -7, M18AAP inhibitor 3, ALR H2O2 inh 93* and H9c2 protect -4.
`C#CCOCCOCCOCCNc1nc(N2CCN(C(=O)CCCCCCCCCCNC(=O)[C@H]([C@@H](C)CC)n3cc(CCCCCN)nn3)CC2)nc(N2CCN(C(=O)CCCCCCCCCCNC(=O)[C@H](CO)n3cc(CCCCCN)nn3)CC2)n1` gave PfG6PD inh 61*, ALR H2O2 inh -10 and H9c2 protect 0.
`CSc1ncc(Cl)c(C(=O)Nc2ccc(NC(C)=O)cc2)n1` gave PfG6PD inh -4, PHOSPHO1 block 60*, M18AAP inhibitor -11, ALR H2O2 inh -7 and H9c2 protect 4.
For CCOc1ccc(CC(=O)C2C(=O)CC(C)(C)CC2=O)cc1OCC the results were PfG6PD inh 2, PHOSPHO1 block 35, M18AAP inhibitor 1, ALR H2O2 inh -6 and H9c2 protect 4.
`Cc1ccc(C(=O)CC(=O)COc2ccc(Cl)cc2)cc1` gave PfG6PD inh -10, PHOSPHO1 block -21, M18AAP inhibitor 9, ALR H2O2 inh 2 and H9c2 protect 72*.
For CC(=O)Nc1sc(NC(=O)c2ccccc2)nc1-c1cccs1 the results were PfG6PD inh 12, PHOSPHO1 block 1, M18AAP inhibitor 9, ALR H2O2 inh 98* and H9c2 protect 5.
`CC[C@H](C)C(C(=O)N1CCN(C(=O)OC(C)(C)C)CC1)n1cc(C(CO)NC(=O)OC(C)(C)C)nn1` (stereo not given in full) gave PfG6PD inh 0, PHOSPHO1 block -24, M18AAP inhibitor 1, ALR H2O2 inh -30 and H9c2 protect 16.
`O=C(NC(c1ccc(-c2ccccc2)cc1)c1cnccn1)C1CCN(CCN2C(=O)c3ccccc3C2=O)CC1` (stereo not given) gave H9c2 protect 11.
For COc1ccc([C@H]2CC(=O)c3c(O)cc(O)cc3O2)cc1O the results were PfG6PD inh -1, PHOSPHO1 block 25, M18AAP inhibitor 4, ALR H2O2 inh 31 and H9c2 protect -3.
For O=C(COC(=O)c1ccc(Cl)nc1)NCCC1=CCCCC1 the results were PfG6PD inh -4, PHOSPHO1 block 20, M18AAP inhibitor -2, ALR H2O2 inh 88* and H9c2 protect -5.
For CCc1c(C)nc(SCC(=O)c2ccc(C)c(C)c2)[nH]c1=O the results were PfG6PD inh -6, PHOSPHO1 block 15, M18AAP inhibitor 2, ALR H2O2 inh -69 and H9c2 protect -4.
Screening O=C(NO)c1ccc(OC(F)F)cc1 returned PfG6PD inh -22, PHOSPHO1 block 43, M18AAP inhibitor 10, ALR H2O2 inh 99* and H9c2 protect 8.
For Cc1oc(-c2ccccc2F)nc1CSCC(=O)NCc1ccc2c(c1)OCO2 the results were PfG6PD inh -5, PHOSPHO1 block 18, M18AAP inhibitor 5, ALR H2O2 inh 98* and H9c2 protect -3.
